Out of some 420,000 compounds screened, about 50,000 (12%) were called active. Entries that show only a call come without a potency. Not shown: some 26% with an inconclusive outcome. This is one part of a sample in which actives are shown more often than they occur. Calls follow the shape of the dose curve; as a rule, active = well fitted inhibition curve with a large enough effect; inconclusive = small, poorly fitted or top-dose-only effect; inactive = flat fitted curve, though single readings scatter.
Potency is read from the fitted curve at half-maximal effect.

This assay can be described thus: qHTS for Inhibitors of human tyrosyl-DNA phosphodiesterase 1 (TDP1): qHTS in cells in presence of CPT. Also: nearly all actives have a fitted effect of over 55% in size. The conditions noted are these: chicken DT40 Tdp1-/-;hTDP1 cells + 20 nM CPT, ATP luminescence, 48 h; series mostly up to 46.2 µM. The source says:
Human tyrosyl-DNA phosphodiesterase 1 (TDP1) is a novel repair gene, and we propose to use it as a new target for anticancer drug development. TDP1 is not an essential protein, but under treatment with topoisomerase I poison (camptothecin: CPT), TDP1 works as a critical factor for cell survival. To directly identify novel TDP1 inhibitors active in a cellular environment, we have knocked-out the Tdp1 gene in chicken DT40 cells (Tdp1-/-) and generated a complemented counterpart cells that contains a stable transfection of the human TDP1 gene (Tdp1-/-;hTDP1 cells). For the primary screen, Tdp1-/-;hTDP1 cells will be exposed to small molecules in the presence or absence of CPT, and their growth kinetics will be evaluated after 48 hours by measuring ATP activity. […] The hit compounds will then be evaluated in the presence or absence of CPT using Tdp1-/- cells. […] In tertiary assays, biochemical gel-based assays will be used to assess whether the hit compounds specifically target TDP1. To this end, we have screened this cell line against the MLSMR in two primary screens. In one screen we add CPT and in the other we screen in the absence of CPT; this AID represents the screen where CPT was present. NIH Chemical Genomics Center [NCGC] NIH Molecular Libraries Probe Centers Network [MLPCN] MLPCN Grant: MH095538 Assay Submitter (PI): Yves Pommier, NCI
DT40-hTDP1 cells with 20 nM Camptothecin (add 20 microL of 1 mM CPT stock in 1 L of cell culture medium) were dispensed at 400 cells/5microL/well in tissue culture treated 1536-well white wall/solid bottom assay plates (Greiner Bio-One North America, NC, U.S.A.) using a Multidrop Combi 8 channel dispenser (Thermo Fisher, Waltham, MA, USA). 23 nL compounds and controls were transferred using the pin tool (Kalypsys, San Diego, CA, USA) to the assay plates. The assay plates were then incubated at 37 masculineC for a minimum 48 hr. Three microL of Cell Titer Glo solution was added to the plates and incubated at RT in dark for 30 min. Luminescence was read using ViewLux (Perkin Elmer) with 1 sec exposure slow speed, high gain and 2x binning.
(In qHTS, concentration-response curves come from the screen itself.)
`CC(=O)c1ccc(NS(=O)(=O)c2ccc(-c3cc(C)no3)s2)cc1`: the Potency result is “inactive”. Turning to `O=C(O)/C=C/c1cn(Cc2ccccc2)nc1-c1cccs1`, the Potency result was “inactive”. With `Cc1cccc(C)c1N1C(=O)CN(Cc2ccccc2)C1=S`, the Potency entry is “inactive”.

`O=C(NCCc1ccc(Cl)cc1)C1CCCN1C(=O)NCc1ccccc1` (stereo not drawn): the Potency result was “inactive”. For the compound `NC(=O)CCN1CCN(S(=O)(=O)/C=C/c2ccccc2)CC1`, the Potency entry was “inactive”.

Consider `CNS(=O)(=O)c1ccc(NC(=O)Nc2ccc3c(c2)OCO3)cc1`, for which the Potency entry is “inactive”.

As for `COc1ccccc1C(=O)COC(=O)COc1ccc(C#N)cc1`, the Potency result is “inactive”. For `O=[N+]([O-])c1ccc(F)cc1Oc1nc(-c2cccnc2)nc2ccccc12`, the Potency is 18.4 µM (active). Under `COc1ccc(S(=O)(=O)N2CCC(C(=O)NCCC(=O)NCCc3cccc(F)c3)CC2)cc1` stands “inactive”; under `COc1ccc(CCN2CNc3c(c(=O)n(C)c(=O)n3C)C2)cc1OC`, “inactive”. Regarding `CC(C)C(NS(=O)(=O)c1cccs1)C(=O)Nc1nc(C(C)(C)C)cs1` (stereo not drawn), the Potency is 16.4 µM (active). Turning to `O=C(NNS(=O)(=O)c1ccc(Cl)cc1)C1CCN(Cc2ccccc2)CC1`, the Potency entry was “inactive”. In the case of `COc1ccc(NC(=O)CSc2nc(SC)ns2)c(OC)c1`, the Potency entry is “inactive”. Turning to `O=C(Nc1ccccc1)N1CCN(Cc2ccccc2)CC1`, the Potency result was “inactive”. Turning to `Cc1cccc(C(=O)OC(C)C(=O)NC2CCCc3ccccc32)c1O` (stereo not drawn), the Potency result is “inactive”. For `CCN1CC(CN(C)Cc2nc(-c3ccc(Cl)cc3)no2)CC1=O` (stereo not drawn), the Potency was 16.4 µM (active). Consider `CS(=O)(=O)N1CCN(CC(=O)NC2CCCC2)CC1`, for which the Potency entry is “inactive”. Turning to `O=C(C1=C[C@H](c2ccc(C(F)(F)F)cc2)C[C@H](OCc2ccc(CO)cc2)O1)N1CCN(Cc2ccccc2)CC1`, the Potency was 23.1 µM (active). `C=Cn1cc[n+](CC(=O)c2ccc(OC)c(OC)c2)c1`: the Potency entry was “inactive”. For the compound `O=C(O)C(c1cccs1)C1(O)CCCCC1` (stereo not drawn), the Potency result was “inactive”. Under `Cn1c(=N)n(CC(O)c2ccccc2)c2ccccc21` (stereo not drawn) stands “inactive”. For `CCCCc1nnc(NC(=O)CSc2nc(N)cc(=O)[nH]2)s1` the value was “inactive”; for `CN(Cc1ccccc1)C(=O)CCS(=O)(=O)c1cc(Br)cc2c1N(C(=O)C1CC1)CC2`, 13 µM (active). As for `Cc1ccc(S(=O)(=O)N2CCCC2C(=O)NCc2ccco2)cc1` (stereo not drawn), the Potency result was “inactive”. As to `CC(NC(=O)COc1ccc(-c2ccccc2)cc1)C1CCCO1` (stereo not drawn), the Potency was 20.6 µM (active). On to `CCc1nc2sc(C(=O)O)c(N)c2c2c1CCCC2`, for which the Potency result was “inactive”.

With `CC1=CC(C)(C)NC(=S)N1c1ccccc1`, the Potency is 20.6 µM (active).

Regarding `Cc1ccnc(NS(=O)(=O)c2ccc(NC(=O)c3oc4ccc(F)cc4c3C)cc2)n1`, the Potency result is “inactive”.

Turning to `O=C1CC2(CCN(C(=O)COc3ccc(F)cc3)CC2)Oc2ccccc21`, the Potency entry is “inactive”.

With `NS(=O)(=O)c1cccc(NC(=O)COC(=O)/C=C/c2ccco2)c1`, the Potency result was “inactive”. `NC(=O)C1=C[C@H](c2csc3ccccc23)C[C@H](OCc2ccc(CO)cc2)O1`: the Potency is 14.6 µM (active). Consider `COc1ccc(S(=O)(=O)NCc2cccn2Cc2cccc(C)c2)cc1`, for which the Potency result is “inactive”.

As for `Cn1cccc1C(=O)N1CCc2ccccc2C1`, the Potency entry is “inactive”.

Consider `C[C@H]1CN([C@@H](C)CO)C(=O)CCCn2nncc2CO[C@@H]1CN(C)Cc1ccc(Oc2ccccc2)cc1`, for which the Potency is 23.1 µM (active).

On to `COc1c(C)cc(C(O)c2ncc(-c3cccc(C(F)(F)F)c3)[nH]2)cc1C` (stereo not drawn), for which the Potency is 23.1 µM (active). For `Cc1nc(-c2ccc(Cl)cc2)sc1C(=O)NN` the value was “inactive”; for `COc1ccc(CN(C)C(=O)Cc2ccsc2)c(OC)c1OC`, “inactive”. Under `COc1ccccc1/C=C/C(=O)NC1CC2CCC1C2` (stereo not drawn) stands “inactive”; under `Cc1cccc(N(C)C(=O)CS(=O)(=O)c2cccc3nsnc23)c1`, “inactive”. `Cc1coc(C)c1C(=O)CC1(O)C(=O)N(C)c2ccc(Cl)cc21` (stereo not drawn): the Potency result is “inactive”. As for `CCc1ccc(C(=O)N2CCN(S(=O)(=O)c3sc(C(=O)O)c(C)c3C(=O)O)CC2)cc1`, the Potency entry is “inactive”. For `COCCn1c(=O)c(-c2ccc(OC)cc2)nc2cnc(Oc3cccc(Cl)c3)nc21` the value was “inactive”.

For `CC(Sc1nnc(-c2cccs2)n1C1CC1)C(=O)NCC1CCCO1` (stereo not drawn), the Potency result is “inactive”.

Take `CCOC(=O)C1CCN(C(=O)c2ccc3c(=O)n4nc(Nc5ccccc5CC)sc4nc3c2)CC1`: the Potency was 13 µM (active). For `Cc1cccc(C(=O)N2CCN(S(=O)(=O)N3CCCCC3)CC2)c1` the value was “inactive”. `COCC1CCN(C(=O)c2ccc3oc(Cc4ccccc4)nc3c2)C1` (stereo not drawn): the Potency entry was “inactive”.

`CCCN(Cc1cc2cccc(C)c2[nH]c1=O)S(C)(=O)=O`: the Potency result is “inactive”. For `Oc1ccc(-c2cccc(-c3ccc(O)cc3)c2)cc1`, the Potency entry was “inactive”. For `O=C(c1ccc(Br)o1)N1CCN(CCOc2ccccc2)CC1` the value was “inactive”; for `CCOc1ccc(CNC(=O)c2ccc3c(c2)nnn3C2CCCC2)cc1`, “inactive”; for `N=C1C(c2nc3ccccc3[nH]2)=C(O)CN1NC(=O)c1c[nH]c2ccccc12`, “inactive”.

On to `CC(C)Cc1nnc(NC(=O)CCc2ccccc2)s1`, for which the Potency result is “inactive”. As to `CCCc1nnc(SCC(=O)N2C(C)CCCC2C)n1CC` (stereo not drawn), the Potency entry is “inactive”.
